Rows were chosen to be rich in hits. Some 3.1% of all compounds tested hit in one or more screens of this group.
Tau fibril ThT – blocks human tau fibril formation measured by thioflavin T | recombinant tau K18 P301L, heparin-induced fibrillization, ThT fluorescence | Potency, µM (titrated, usually from 57.4 µM), inactives show at the top dose activity, negative = inhibition, actives largely listed as inhibitors | 270,000 compounds, 2.1% hits; also: nearly all actives have a fitted effect of over 55% in size
Target sequence (P10636 561-689 P618L limits assumed): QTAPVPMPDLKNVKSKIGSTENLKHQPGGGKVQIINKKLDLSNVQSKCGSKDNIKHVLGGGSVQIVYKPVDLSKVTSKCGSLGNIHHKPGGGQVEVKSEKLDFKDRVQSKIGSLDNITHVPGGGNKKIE
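Using a mix of unlabeled (15 uM) and Alexa 594-labeled (0.24 uM) tau K18 P301L, heparin-triggered fibrillization over 6 hr at 37 C was scored by ThT fluorescence.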
Tau fluor cs – counter-screen for tau fibril formation inhibitors; tau K18 P301L Alexa594 fluorescence, heparin fibrillization; Potency, µM (top dose mostly 57.7 µM), without a hit: top-dose activity change, negative = decrease; 280,000 compounds, 0.93% hits; AID 1463; also: nearly all actives have a fitted effect of over 55% in size
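Human tau K18 P301L (15 uM unlabeled, 0.24 uM Alexa 594-labeled) in 100 mM sodium acetate pH 7 with 20 uM heparin, 6 hr at 37 C. ThT 30 uM added, 1 hr ambient; Alexa 594 FP and total fluorescence read at 555/632 nm.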
Tau fibril FP – inhibitors of human tau fibril formation. P10636. K18 P301L tau heparin fibrillization, Alexa594 FP, 6 h. Potency, µM (titrated, usually from 57.7 µM), inactives show top-dose activity, negative = inhibition, usual class: inhibitors. 280,000 compounds, 0.39% hits; also: nearly all actives have a fitted effect of over 55% in size
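Human tau K18 […] P301L fragment, 15 uM unlabeled plus 0.24 uM Alexa 594-labeled tau (final), with compound and 20 uM heparin in 100 mM sodium acetate pH 7; 6 hr at 37 C, then Alexa 594 FP read.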
TexasRed fluor – counter-screen for TRb-SRC2 inhibitors: fluorescence interference | TRb/SRC2 Texas Red total fluorescence interference | Potency, µM (highest dose often 106 µM), for inactives: at the highest dose fluorescence change, negative = quenching | 280,000 compounds, 0.29% hits | AID 1479; active = well fitted curve in either direction with a large enough effect; inconclusive = small, poorly fitted or top-dose-only effect
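Human TRb ligand-binding domain at 0.6 uM with 20 nM Texas Red SRC2 peptide in Tris buffer containing 1 uM T3 and 5% DMSO, incubated with compound 5 h at ambient temperature. Total fluorescence (555/632 nm) calculated as parallel + 2 × perpendicular.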
TRb-SRC2 inh – inhibitors of human thyroid hormone receptor beta-SRC2 interaction; P10828; TRbeta-SRC2 peptide binding, fluorescence polarization; receptor liganded with 1 µM T3; Potency, µM (highest dose often 106 µM), without a hit: top-dose activity change, negative = inhibition, most hits filed as inhibitors; 280,000 compounds, 0.065% hits; AID 1469;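 also: plate controls were bound peptide for no effect and peptide without receptor for full effect; nearly all actives have a fitted effect of over 50% in size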
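Polarization signal, normalized between peptide-alone and full complex controls, measured compound effects on T3-liganded human TRb LBD (0.6 uM) binding 20 nM Texas Red SRC2 peptide after 5 hr.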
Active calls of the source: *; [ ] = dose if it differs, or a comment. Unless noted, calls follow the shape of the dose curve; as a rule, active = well fitted curve in the direction sought with a large enough effect; inconclusive = small, poorly fitted or top-dose-only effect, or another doubt; inactive = no such curve, though single readings can be large; an effect the other way counts as inactive or inconclusive. Unless noted, % is scaled to controls: 0 for no effect and ±100 for the full control effect; potency is read from the fitted curve at half-maximal effect.

Cc1noc(C)c1-c1ccc2ncnc(NCC3CCN(C)CC3)c2c1 was read as TexasRed fluor 0% and TRb-SRC2 inh -8%.
CCOC(=O)N1CCc2c(sc3c2c(=O)n(Cc2ccccc2)c(=O)n3CC(=O)Nc2ccc(C)c(C)c2)C1 was read as Tau fibril ThT 0%, Tau fluor cs -25%, Tau fibril FP inconclusive, TexasRed fluor -1% and TRb-SRC2 inh -5%.
Screening CCCn1c(=O)c2sccc2n2c(CCCC(=O)Nc3ccc(Oc4ccccc4)cc3)nnc12 returned Tau fibril ThT -9%, Tau fluor cs -25%, Tau fibril FP 0%, TexasRed fluor 1% and TRb-SRC2 inh -3%.
`Cc1c(Cl)cccc1NC(=O)Cn1c(=O)nc(-c2ccccc2)c2ccccc21` gave Tau fibril ThT 8%, Tau fluor cs 16%, Tau fibril FP -12%, TexasRed fluor 0% and TRb-SRC2 inh -8%.
For CN(C)/C=C1\C(=O)N(c2ccc([N+](=O)[O-])cc2)N=C1c1ccccc1 the results were Tau fibril ThT 18µM*, Tau fluor cs inconclusive, Tau fibril FP inconclusive, TexasRed fluor -4% and TRb-SRC2 inh -3%.
COc1ccc(NC(=O)Nc2ccc3c(c2)N(C)C(=O)CS3)cc1Cl was read as Tau fibril ThT inconclusive, Tau fluor cs 6.3µM*[quencher], Tau fibril FP inconclusive, TexasRed fluor 0% and TRb-SRC2 inh 3%.
COc1ccc(Cl)cc1NC(=O)c1c(NCc2ccc(C)o2)sc2c1CCCCC2 was read as Tau fibril ThT inconclusive, Tau fluor cs -21%, Tau fibril FP -12%, TexasRed fluor -2% and TRb-SRC2 inh 0%.
CCS(=O)(=O)Nc1cc(-c2cn3ccc(C)cc3n2)ccc1C was read as Tau fibril ThT -10%, Tau fluor cs -8%, Tau fibril FP -1%, TexasRed fluor 0% and TRb-SRC2 inh -6%.
COc1cc(Nc2nc(SCC(=O)c3ccc(Br)cc3)nc3ccccc23)cc(OC)c1 was read as Tau fibril ThT inconclusive, Tau fluor cs inconclusive, Tau fibril FP inconclusive, TexasRed fluor -2% and TRb-SRC2 inh 8%.
For O=C(OCc1csc(Nc2ccccc2)n1)c1ccc(Cl)cc1 the results were Tau fibril ThT inconclusive, Tau fluor cs 13µM*[quencher], Tau fibril FP inconclusive, TexasRed fluor -5% and TRb-SRC2 inh -9%.
For CC1OC(OCC2OC(Oc3cc(O)c4c(c3)OC(c3ccc(O)cc3)CC4=O)C(O)C(O)C2O)C(O)C(O)C1O (stereo unspecified) the results were TexasRed fluor -17% and TRb-SRC2 inh 4%.
For Cc1cccc(OCCNc2cc(N3CCOCC3)ccc2[N+](=O)[O-])c1 the results were Tau fibril ThT 7.9µM*, Tau fluor cs inconclusive, Tau fibril FP -3%, TexasRed fluor -2% and TRb-SRC2 inh -9%.
CCCCCCCCCCCCCCCCOC[C@H](COP(=O)([O-])OCC[N+](C)(C)C)OC(=O)CCCCCCCC(=O)O was read as TexasRed fluor 0% and TRb-SRC2 inh 1%.
`CNc1ccc(Br)cc(C(=O)/C=C/c2ccc3c(c2)OCO3)c1=O` gave Tau fibril ThT 13µM*, Tau fluor cs inconclusive, Tau fibril FP inconclusive, TexasRed fluor -9% and TRb-SRC2 inh 8%.
CCCCn1c(=O)c2oc3ccccc3c2n(CC(=O)Nc2cccc(Cl)c2C)c1=O was read as Tau fibril ThT 6%, Tau fluor cs -5%, Tau fibril FP -7%, TexasRed fluor 1% and TRb-SRC2 inh 5%.
For Cc1ccc(C=Nc2ccc(N(C)C)cc2)o1 the results were Tau fibril ThT 10µM*, Tau fluor cs inconclusive, Tau fibril FP 25µM*, TexasRed fluor 18% and TRb-SRC2 inh inconclusive.
Cc1cccc(C2(c3cccc(C)c3)CC2C(=O)NCC2CCCO2)c1 (stereo unspecified) was read as Tau fibril ThT 1%, Tau fluor cs 7%, Tau fibril FP 12%, TexasRed fluor -1% and TRb-SRC2 inh 7%.

Assay outcomes from PubChem.
